Assay results published in PubChem BioAssay AID1508600 (Functional Genomics Laboratory (NCATS/FGL), 2020).
Hit rate of the full screen: of about 53,000 sequences, about 3,700 (7%) were called active. Shown is part of a subset that was picked to be rich in actives. Values without a mark were called inactive.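 Rule for the calls: active = gene knockdowns whose robust z-score for IL-1 alpha signal is at least 2 or at most -2, so actives lie on both sides; inactive = the rest.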

assay: Components of the Cytosolic LPS Sensing Pathway: Gene Identification via Genome-wide siRNA Screen; conditions: RAW264.7 macrophages, IL-1a HTRF, actives lie on both sides, screened at 100 nM (by protocol), cells primed 5 h with Pam3CSK4 first;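 note: robust z of the log signal after scaling to non-targeting control siRNA wells of the plate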
Procedure, shortened: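 Read-out: IL-1a HTRF on supernatant, divided by plate negative-control median ×100, log-transformed and converted to robust z-score. Cells were RAW264.7 given 100 nM siRNA, Pam3CSK4-primed 5 hours, then LipidA-transfected 24 hour.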

Row | Sequence | z-score
1 | CCUCCACUUCGUGAGCGAATT against Xxylt1 | -1.25
2 | GGCUAAUAGACUUAUUAGGTT against Cdip1 | 0.45
3 | CCCAAAUUGAUCCUAGCCUTT against Prkar1b | 0.307
4 | GGCAAAAUAUUGCACAGCGTT against Tsga10 | -0.474
5 | GCACUGCUAUUUACAAAAATT against Tex16 | -1.73
6 | GGUGAAGACCAUCUUGACCTT against Clcnkb | -1.74
7 | GGAUAAUGGUUUAAAACUCTT against Bmt2 | -1.34
8 | CGAAAUGAAAACUUCCUGGTT against Mab21l1 | 0.989
9 | GGCACAAGUUGACCAAUAUTT against Rtn1 | -0.263
10 | CCUAAGGAGACACGAAGCCTT against Cfp | -0.119
11 | GGGAUGACUUGGAGUCUCUTT against Csnk1d | -0.0473
12 | GGCACCCAUUCCUAAAAUGTT against Hmgn5 | -0.929
13 | GGAGAUUUAUACACACUUGTT against Snx17 | 0.615
14 | GGUAUUGAGUGAUAACUACTT against Klhdc7a | 1.29
15 | GGCAAAUUAGCUAGUAUCATT against Rai2 | -2.2 (active)
16 | GCAAAGACAAUCUUUAAGGTT against Pde4d | -0.747
17 | GGUGCCCAUAAUAGCCAUCTT against Polr2c | -1.02
18 | GCAGUUGAGUCCACCUCAATT against Ccdc187 | 2.18 (active)
19 | CGCAACCUGUCACAUAAUATT against Bmpr2 | -0.238
20 | GGUUUUCUACAGGAGAGACTT against 9430015G10Rik | 1.33
21 | CGGUCAACAUCAAUGGUAATT against Gkn1 | -1.28
22 | GGUUACUAGAUGUAUUUUGTT against Ppp3cb | -0.785

Row | Sequence | z-score
23 | CGAAUUCAAAAAGCUAGAGTT against Gsto1 | 0.0531
24 | CCAAAGCUAAAACGGGUGGTT against Tppp3 | 0.597
25 | GGAACACUCUGAAUUCAUUTT against Cxcl15 | 0.0905
26 | GGUGUACAGAUCUGUCUGGTT against Dkk1 | 2.33 (active)
27 | GGAGAAACCAGGAUCUAUUTT against Rnf14 | 2.22 (active)
28 | GGGAACUUUCCUCAAGUCUTT against Phactr3 | 0.107
29 | GGAAAUGGAGAAAUAUGCATT against Plod3 | -0.167
30 | GGAAUGCAUGAUGAUGUCATT against Prl7a2 | -0.783
31 | CGAGAAGAUAUUUAAAGAGTT against Myo10 | -0.045
32 | CCGGGAAAUUCUGUUAGCCTT against Pla2g1b | -1.95
33 | GGGCUAGCAUCACAGUUUUTT against Tigd3 | 2.3 (active)
34 | GGUAAAUCAAAUCACUGCCTT against Slamf1 | 0.316
35 | GGAAGAUUUGGAAAAUGGATT against Dph3 | -2.19 (active)
36 | CCCAGGUGAUUCUGAUAUUTT against Rpl30 | 0.534
37 | GGUUAAAGGAGCAGUCUAUTT against Dbn1 | 0.636
38 | GGUUGACGAAAUGACUAUATT against Adh4 | -0.105
39 | GGUGGUCUUCAAGUCUGACTT against Cdcp2 | 1.95
40 | CCAGUACAAAGCCACAAUATT against Rab7 | 5.54 (active)
41 | GCUUUCAUAGCUGGAAACCTT against Olfr173 | 0.452
42 | GCAGGCAUUCUGCUCUAUATT against Oxgr1 | 1.01
43 | GGUGAAAUUCUGAAUGAAATT against Gatb | -0.0515
44 | GCUUUCGCCAAUAAAAAAGTT against Slc13a2 | 0.265

Row | Sequence | z-score
45 | GGAGGUGGUGUUUAUACCATT against Scrn2 | 0.728
46 | GGGUACCUGUCCAAGGUCATT against Mfn2 | 0.849
47 | GGGAGAAGGUAAGUGCAUGTT against Golga7b | -0.343
48 | GGAGAAGCUCUUAAAGAAATT against Traf3ip3 | 0.959
49 | GGCCCAUCACUUACUAAAGTT against Exoc3l | 0.224
50 | CCUAUCUUGUCCGGUUUACTT against Cyb5rl | 3.99 (active)
51 | GCCAAGAAACAAUACUCAUTT against Olfr1352 | 0.694
52 | GGCAACCAGUCUCAUCAAUTT against Scgb1b27 | -0.927
53 | GGCCAAAUGGAAUAAGAAGTT against Wdr59 | 0.774
54 | GGCCUUUGCACGUGGAUUGTT against Zfp420 | -0.221
55 | GGGCUCUUUAGUACUAGAATT against Spn | -0.612
56 | CCGAGCAGGAUUGCAUAUATT against Cspg5 | 1.41
57 | GCCCGACCUGUUGAGAAGATT against Znhit3 | 1.43
58 | GGAAGAGUGUUUAAACUAUTT against Kbtbd8 | -0.591
59 | GCAACGAGCAAAAAGCAUGTT against Htr2a | -0.794
60 | CCAAUGAUUUCCUGCUAAATT against Lst1 | 3.21 (active)
61 | GAUUCUUACUUUGGUCUACTT against Olfr9 | 0.62
62 | GGAGAAAGAAGCUAGUGAGTT against Gm6787 | -2.77 (active)
63 | GCAGGUACUGCGCUAUUAUTT against Atp13a2 | -0.766
64 | GGAGAUGUGUUGAGUUUUCTT against Abcg2 | 4.47 (active)
65 | GGAAUCUAUGAACAUGUUUTT against Pcdh12 | -0.433
66 | GCCAUGAGACACCUUCUCUTT against Olfr843 | -1.96

Row | Sequence | z-score
67 | GGCAAAGACAAGAAGCUGUTT against Drap1 | -0.445
68 | GGGCCAACCCAGAAAAACATT against Plekha7 | -0.515
69 | GGCAAACGAUAAAGAAAUCTT against Ptp4a2 | 1.58
70 | GCUGGUUUUGAACUGUACATT against Flt4 | 0.155
71 | GGCUGGAUGUCAGAUUGCATT against Olfr1389 | -1.38
72 | CCUACAGAGGUGCCAUUGUTT against Naa60 | -0.244
73 | GGAGCUCUACAUCAUAGACTT against Lhx1 | 0.579
74 | GGAGCCCUUGCUCUUUAACTT against Izumo1r | -2.23 (active)
75 | GAAAUGAGUCCUUGAAAAGTT against Olfr127 | -0.0661
76 | GCAAAUGACUUCCAACAAUTT against Uqcrq | 3.84 (active)
77 | GGCUUUAUCAGAUCCAACCTT against Tmem108 | 2.47 (active)
78 | GGAUGAGCAUAAAAGUCCUTT against Atf7ip | -0.536
79 | CCGCGUGUUCCUUCUGAUUTT against S1pr3 | 1.43
80 | GCUCCAAAUUAAAUUUUGCTT against Irf9 | 0.768
81 | GGAAUAUGUUUAGCAUCUGTT against Mfsd5 | -0.437
82 | GGAGAGACGUAAGAGGCGATT against Zrsr2 | 0.0858
83 | GGGAAUAUUUUCAAGUUGCTT against Tmem14a | 0.795
84 | GCUAGUCAGAAGAAGUACUTT against Actrt2 | -0.402
85 | CGCUAUGGUUUCUCAGCUUTT against Myh4 | -0.02
86 | GGUUAUUAAGGAUAAACUGTT against Cops5 | 2.28 (active)
87 | GCCUAGCUGAAAACGUGUCTT against Cog4 | 5.04 (active)
88 | GGUUCACAGUAACCAUUGGTT against Zc3h18 | -2.45 (active)

Row | Sequence | z-score
89 | GGCAAUUGUCUCAUUCUGATT against Olfr631 | 0.806
90 | GCUUAGCUGUUAUGUUUUUTT against Atp6ap1 | 1.81
91 | GGUUUGUUUUCAGAUGAAGTT against Washc2 | 0.155
92 | GGUCCAAAAGUUGUUUCAATT against Oga | 3.12 (active)
93 | GGAAGAAUCGGAUCAAGAUTT against Dpep2 | 0.153
94 | GGAUGGAGUUCACAUUUUCTT against Utp11 | 0.816
95 | GCGAUCACAGACAUCAUUGTT against Rabgef1 | -0.423
96 | GGUGAAAUCCAUUAAAGAATT against Fth1 | -2.06 (active)
97 | GGACAGUGUGUUUUCUUGUTT against Ankle1 | 0.551
98 | GGUAACUGUGGACUUAUCUTT against Olfr665 | -2.17 (active)
99 | GCGAUCCUGACUUGUUCAATT against Kdm6b | 2.27 (active)
100 | GGAAUUCAUACCCUUGUUGTT against B3gnt5 | -0.486
101 | GGCCUAAGGCUGUGAAUGUTT against D2hgdh | -2.59 (active)
102 | GGACAAGAGGAGCUUUUGCTT against Id3 | -0.446
103 | GGUCUUUGAAUGGAACAAUTT against Aldh7a1 | -1.04
104 | GGGCUCGUUAAUCUUUUACTT against Nop10 | 0.753
105 | CCAGUGUAGAGCACAAAUCTT against Ahr | 2.51 (active)
106 | GGUGGUCUACUUAGGUUUATT against Sc5d | 0.63
107 | GGCUUUGAUCAGCAUGAGCTT against Pak4 | -2.07 (active)
108 | GGGAGAACAGCGACAAACATT against Cbfb | 1.82
